Paper PMC8384837, “Expanding the binding specificity for RNA recognition by a PUF domain”
Substitutions are numbered along the chain they refer to.

Columns and labels:
Assay in all cases: yeast three-hybrid, YBZ-1, SC-Leu-His + 0.5 mM 3-AT, 4 days
Settings in all cases: tags: N-Gal4 AD-HA kept; label: inside an RPR1-promoter hybrid RNA with tandem MS2 sites; ssRNA
PUM1 PUF domain R2-LWE = PUM1 PUF domain R2-LWE (Homo sapiens, UniProt Q14671 828-1176, N899L;Y900W;Q903E)
How it was run: (§1)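 The interaction score is the logarithmic change in variant frequency from input to selection. It uses log2, with a pseudocount of 1 for absent variants, and frequencies came from PCR-amplified, Illumina-sequenced repeat regions. The libraries were Pumilio-1 PUF domains randomized at the three base-contacting residues per repeat, co-expressed with matching RNA elements in strain YBZ-1 (LexA–MS2 coat fusion, HIS3 reporter). Plating lasted four days on SC-Leu (input) or SC-Leu-His + 0.5 mM 3-AT (selection).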

PUM1 PUF domain R1-KVV = PUM1 PUF domain R1-KVV (Homo sapiens, UniProt Q14671 828-1176, S863K;R864V;Q867V)
How it was run: as §1

PUM1 PUF domain R3-SRV = PUM1 PUF domain R3-SRV (Homo sapiens, UniProt Q14671 828-1176, C935S;Q939V)
How it was run: as §1

PUM1 PUF domain R3-RAM = PUM1 PUF domain R3-RAM (Homo sapiens, UniProt Q14671 828-1176, C935R;R936A;Q939M)
How it was run: as §1

PUM1 PUF domain R7-RHP = PUM1 PUF domain R7-RHP (Homo sapiens, UniProt Q14671 828-1176, S1079R;N1080H;E1083P)
How it was run: as §1

PUM1 PUF domain R7-EPS = PUM1 PUF domain R7-EPS (Homo sapiens, UniProt Q14671 828-1176, S1079E;N1080P;E1083S)
How it was run: as §1

PUM1 PUF domain R3-GND = PUM1 PUF domain R3-GND (Homo sapiens, UniProt Q14671 828-1176, C935G;R936N;Q939D)
How it was run: as §1

PUM1 PUF domain R6-AYE = target: T1, PUM1 PUF domain R6-AYE (Homo sapiens, UniProt Q14671 828-1176, N1043A;Q1047E)
T1 sequence: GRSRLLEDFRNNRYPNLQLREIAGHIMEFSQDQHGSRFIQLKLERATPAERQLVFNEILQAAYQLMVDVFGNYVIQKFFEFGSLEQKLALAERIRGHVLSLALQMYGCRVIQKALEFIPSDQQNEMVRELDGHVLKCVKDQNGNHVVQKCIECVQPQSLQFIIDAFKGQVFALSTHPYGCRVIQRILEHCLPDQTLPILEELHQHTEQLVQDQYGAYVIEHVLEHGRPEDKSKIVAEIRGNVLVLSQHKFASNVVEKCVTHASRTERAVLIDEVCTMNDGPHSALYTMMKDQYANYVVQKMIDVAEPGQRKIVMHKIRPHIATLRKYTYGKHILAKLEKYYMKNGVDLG
How it was run: as §1

PUM1 PUF domain R6-NWI = target: T2, PUM1 PUF domain R6-NWI (Homo sapiens, UniProt Q14671 828-1176, Y1044W;Q1047I)
T2 sequence: T1 sequence with A216N, Y217W, E220I
How it was run: as §1

PUM1 PUF domain R5-FRI = PUM1 PUF domain R5-FRI (Homo sapiens, UniProt Q14671 828-1176, C1007F;Q1011I)
How it was run: as §1

PUM1 PUF domain R5-LLR = PUM1 PUF domain R5-LLR (Homo sapiens, UniProt Q14671 828-1176, C1007L;R1008L;Q1011R)
How it was run: as §1

PUM1 PUF domain R7-TVR = PUM1 PUF domain R7-TVR (Homo sapiens, UniProt Q14671 828-1176, S1079T;N1080V;E1083R)
How it was run: as §1

PUM1 PUF domain R4-NYP = PUM1 PUF domain R4-NYP (Homo sapiens, UniProt Q14671 828-1176, H972Y;Q975P)
How it was run: as §1

PUM1 PUF domain R5-RQP = PUM1 PUF domain R5-RQP (Homo sapiens, UniProt Q14671 828-1176, C1007R;R1008Q;Q1011P)
How it was run: as §1

PUM1 PUF domain R5-KSS = PUM1 PUF domain R5-KSS (Homo sapiens, UniProt Q14671 828-1176, C1007K;R1008S;Q1011S)
How it was run: as §1

PUM1 PUF domain R8-NWG = PUM1 PUF domain R8-NWG (Homo sapiens, UniProt Q14671 828-1176, Y1123W;Q1126G)
How it was run: as §1

PUM1 PUF domain R3-VHP = PUM1 PUF domain R3-VHP (Homo sapiens, UniProt Q14671 828-1176, C935V;R936H;Q939P)
How it was run: as §1

PUM1 PUF domain R6-GWK = target: T3, PUM1 PUF domain R6-GWK (Homo sapiens, UniProt Q14671 828-1176, N1043G;Y1044W;Q1047K)
T3 sequence: T1 sequence with A216G, Y217W, E220K
How it was run: as §1

PUM1 PUF domain R4-MPS = PUM1 PUF domain R4-MPS (Homo sapiens, UniProt Q14671 828-1176, N971M;H972P;Q975S)
How it was run: as §1

PUM1 PUF domain R8-RYM = PUM1 PUF domain R8-RYM (Homo sapiens, UniProt Q14671 828-1176, N1122R;Q1126M)
How it was run: as §1

Sequence of PUM1 PUF domain R1-KVV (Q14671 828-1176 S863K/R864V/Q867V): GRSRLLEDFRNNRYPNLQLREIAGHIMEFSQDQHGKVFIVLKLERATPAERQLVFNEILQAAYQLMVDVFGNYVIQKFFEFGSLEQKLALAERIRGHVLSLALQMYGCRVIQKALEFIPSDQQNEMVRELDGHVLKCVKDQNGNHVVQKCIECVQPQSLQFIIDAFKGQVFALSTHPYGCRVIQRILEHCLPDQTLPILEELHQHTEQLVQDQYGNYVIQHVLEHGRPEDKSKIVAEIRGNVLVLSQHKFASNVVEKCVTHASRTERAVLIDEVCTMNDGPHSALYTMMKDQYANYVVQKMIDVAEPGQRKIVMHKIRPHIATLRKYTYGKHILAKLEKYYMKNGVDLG

Question: With “GGCUAGAACUAGUGGAUCCCCCGGCGCCCGGCGGCUCGAGCCCGGGUAAGUGUAAAAAGUCUGCAUGCCGCCGGGCGCCAUGCCUGCAGGUCGACUCUAGAAAACAUG” as the sequence, how does the binding signal (PUM1 PUF domain R2-LWE) read?
Answer: 7.67 log2 enrichment (interaction score)

Question: With “GGCUAGAACUAGUGGAUCCCCCGGCGCCCGGCGGCUCGAGCCCGGGUAAGUGUAAAUUGUCUGCAUGCCGCCGGGCGCCAUGCCUGCAGGUCGACUCUAGAAAACAUG” as the sequence, how does the binding signal (PUM1 PUF domain R1-KVV) read?
Answer: 5.82 log2 enrichment (interaction score)

Question: Which binding signal (PUM1 PUF domain R3-SRV) does the source give for “GGCUAGAACUAGUGGAUCCCCCGGCGCCCGGCGGCUCGAGCCCGGGUAAGUGUAAUUAGUCUGCAUGCCGCCGGGCGCCAUGCCUGCAGGUCGACUCUAGAAAACAUG” here?
Answer: 2.15 log2 enrichment (interaction score)

Question: What about the binding signal (PUM1 PUF domain R3-RAM) of the same sequence?
Answer: 2.45 log2 enrichment (interaction score)

Question: How did the binding signal (PUM1 PUF domain R7-RHP) turn out when “GGCUAGAACUAGUGGAUCCCCCGGCGCCCGGCGGCUCGAGCCCGGGUAAGUCUAAAUAGUCUGCAUGCCGCCGGGCGCCAUGCCUGCAGGUCGACUCUAGAAAACAUG” was run?
Answer: 4.29 log2 enrichment (interaction score)

Question: And the binding signal (PUM1 PUF domain R7-EPS)?
Answer: 1.4 log2 enrichment (interaction score)

Question: Which results are given for “GGCUAGAACUAGUGGAUCCCCCGGCGCCCGGCGGCUCGAGCCCGGGUAAGUGUAAGUAGUCUGCAUGCCGCCGGGCGCCAUGCCUGCAGGUCGACUCUAGAAAACAUG”?
Answer: binding signal (PUM1 PUF domain R3-SRV): 1.79 log2 enrichment (interaction score); binding signal (PUM1 PUF domain R3-GND): 3.15 log2 enrichment (interaction score)

Question: How did the binding signal (PUM1 PUF domain R6-AYE) turn out when “GGCUAGAACUAGUGGAUCCCCCGGCGCCCGGCGGCUCGAGCCCGGGUAAGUGAAAAUAGUCUGCAUGCCGCCGGGCGCCAUGCCUGCAGGUCGACUCUAGAAAACAUG” was run?
Answer: 6.06 log2 enrichment (interaction score)

Question: What about the binding signal (PUM1 PUF domain R6-NWI) of the same sequence?
Answer: 3.09 log2 enrichment (interaction score)

Question: “GGCUAGAACUAGUGGAUCCCCCGGCGCCCGGCGGCUCGAGCCCGGGUAAGUGUAAAUCGUCUGCAUGCCGCCGGGCGCCAUGCCUGCAGGUCGACUCUAGAAAACAUG” was tested. Which binding signal (PUM1 PUF domain R1-KVV) did it give?
Answer: 5.35 log2 enrichment (interaction score)

Question: Which results are given for “GGCUAGAACUAGUGGAUCCCCCGGCGCCCGGCGGCUCGAGCCCGGGUAAGUGUUAAUAGUCUGCAUGCCGCCGGGCGCCAUGCCUGCAGGUCGACUCUAGAAAACAUG”?
Answer: binding signal (PUM1 PUF domain R5-FRI): 1.47 log2 enrichment (interaction score); binding signal (PUM1 PUF domain R5-LLR): 2.92 log2 enrichment (interaction score)

Question: For “GGCUAGAACUAGUGGAUCCCCCGGCGCCCGGCGGCUCGAGCCCGGGUAAGUGUAAAUGGUCUGCAUGCCGCCGGGCGCCAUGCCUGCAGGUCGACUCUAGAAAACAUG”, which binding signal (PUM1 PUF domain R1-KVV) is on record?
Answer: 1.3 log2 enrichment (interaction score)

Question: For “GGCUAGAACUAGUGGAUCCCCCGGCGCCCGGCGGCUCGAGCCCGGGUAAGUUUAAAUAGUCUGCAUGCCGCCGGGCGCCAUGCCUGCAGGUCGACUCUAGAAAACAUG”, which binding signal (PUM1 PUF domain R7-EPS) is on record?
Answer: 5.7 log2 enrichment (interaction score)

Question: And the binding signal (PUM1 PUF domain R7-TVR)?
Answer: 4.91 log2 enrichment (interaction score)

Question: “GGCUAGAACUAGUGGAUCCCCCGGCGCCCGGCGGCUCGAGCCCGGGUAAGUGUAUAUAGUCUGCAUGCCGCCGGGCGCCAUGCCUGCAGGUCGACUCUAGAAAACAUG” was tested. Which binding signal (PUM1 PUF domain R4-NYP) did it give?
Answer: 2.54 log2 enrichment (interaction score)

Question: For “GGCUAGAACUAGUGGAUCCCCCGGCGCCCGGCGGCUCGAGCCCGGGUAAGUGUCAAUAGUCUGCAUGCCGCCGGGCGCCAUGCCUGCAGGUCGACUCUAGAAAACAUG”, which binding signal (PUM1 PUF domain R5-FRI) is on record?
Answer: 2.41 log2 enrichment (interaction score)

Question: What about the binding signal (PUM1 PUF domain R5-RQP) of the same sequence?
Answer: 4.91 log2 enrichment (interaction score)

Question: What about the binding signal (PUM1 PUF domain R5-KSS) of the same sequence?
Answer: 3.4 log2 enrichment (interaction score)

Question: How did the binding signal (PUM1 PUF domain R5-FRI) turn out when “GGCUAGAACUAGUGGAUCCCCCGGCGCCCGGCGGCUCGAGCCCGGGUAAGUGUAAAUAGUCUGCAUGCCGCCGGGCGCCAUGCCUGCAGGUCGACUCUAGAAAACAUG” was run?
Answer: 1.55 log2 enrichment (interaction score)

Question: And the binding signal (PUM1 PUF domain R8-NWG)?
Answer: 3.93 log2 enrichment (interaction score)

Question: What about the binding signal (PUM1 PUF domain R3-VHP) of the same sequence?
Answer: 3.02 log2 enrichment (interaction score)

Question: And the binding signal (PUM1 PUF domain R2-LWE)?
Answer: 4.67 log2 enrichment (interaction score)

Question: And the binding signal (PUM1 PUF domain R3-SRV)?
Answer: 3.25 log2 enrichment (interaction score)

Question: What about the binding signal (PUM1 PUF domain R5-RQP) of the same sequence?
Answer: 2.21 log2 enrichment (interaction score)

Question: What about the binding signal (PUM1 PUF domain R6-GWK) of the same sequence?
Answer: 7.25 log2 enrichment (interaction score)

Question: And the binding signal (PUM1 PUF domain R4-MPS)?
Answer: 4.59 log2 enrichment (interaction score)

Question: Which results are given for “GGCUAGAACUAGUGGAUCCCCCGGCGCCCGGCGGCUCGAGCCCGGGUAAGUGUACAUAGUCUGCAUGCCGCCGGGCGCCAUGCCUGCAGGUCGACUCUAGAAAACAUG”?
Answer: binding signal (PUM1 PUF domain R4-NYP): 2.11 log2 enrichment (interaction score); binding signal (PUM1 PUF domain R4-MPS): 2.38 log2 enrichment (interaction score)

Question: How did the binding signal (PUM1 PUF domain R2-LWE) turn out when “GGCUAGAACUAGUGGAUCCCCCGGCGCCCGGCGGCUCGAGCCCGGGUAAGUGUAAAGAGUCUGCAUGCCGCCGGGCGCCAUGCCUGCAGGUCGACUCUAGAAAACAUG” was run?
Answer: 6.63 log2 enrichment (interaction score)

Question: “GGCUAGAACUAGUGGAUCCCCCGGCGCCCGGCGGCUCGAGCCCGGGUAAGCGUAAAUAGUCUGCAUGCCGCCGGGCGCCAUGCCUGCAGGUCGACUCUAGAAAACAUG” was tested. Which binding signal (PUM1 PUF domain R8-RYM) did it give?
Answer: 4.93 log2 enrichment (interaction score)

Question: For “GGCUAGAACUAGUGGAUCCCCCGGCGCCCGGCGGCUCGAGCCCGGGUAAGUGGAAAUAGUCUGCAUGCCGCCGGGCGCCAUGCCUGCAGGUCGACUCUAGAAAACAUG”, which binding signal (PUM1 PUF domain R6-AYE) is on record?
Answer: 3.94 log2 enrichment (interaction score)
